# Measured values published in PubChem BioAssay AID748 (Sanford-Burnham Center for Chemical Genomics, 2007).
# The campaign covered roughly 96,000 compounds. About 100 (0.1%) were called active. The sample as a whole holds a higher share of actives than the screen did. Entries with a potency or affinity are not part of this list. A number with no mark means an inactive call.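 Rule for the calls: active = displacement above 50% at 20 µM plus a fluorescence interference ratio under 1.5; inactive = the rest.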
# Biological target: Bcl-2-like protein 10 (Homo sapiens) (UniProt Q9HD36)
# Experiment: displacers of TR3 peptide from Bcl-B, primary screen, selectivity assay for Bfl-1 inhibitor project, biochemical, fluorescence polarization, FITC-TR3 peptide (AID 748);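 note: plate controls were wells without compound for no effect and wells lacking Bcl-B protein for full effect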
# Settings: FP displacement of FITC-TR3 peptide from Bcl-B; at 20 µM; hits give high values
row,SMILES,displacement
1,O=C(Cc1ccc(Cl)cc1)Nc1ccc(N2CCCC2)cc1,-84%
2,CCCn1c(=O)c2c(c3ccccc31)OC(C)C(=O)N2 (stereo not given),4.5%
3,O=c1oc2c3c4c(cc2c2c1CCC2)OCCN4CCC3,49.8%
4,Cc1cccc(N(C)S(=O)(=O)c2ccc3c(c2)CCC(=O)N3)c1,-24.5%
5,CCOC(=O)C1CCCN(C/C(O)=C(\C#N)c2nc(-c3ccc(Cl)cc3)cs2)C1 (stereo not given),0%
6,COc1ccc(C(CNC(=O)c2ccc(S(=O)(=O)N3CCOCC3)cc2)N2CCCCC2)cc1 (stereo not given),0.7%
7,Cc1ccc(OCC(=O)Nc2ccc(N3CCOCC3)cc2)cc1,4.4%
8,O/N=C/c1cccn1-c1ccc(O)cc1,0.9%
9,Oc1ccc(-c2cn3c(n2)SCC3)cc1,-4.3%
10,O=C(N/N=C/C1C(c2ccccc2)C1(Cl)Cl)c1cccc(Br)c1 (stereo not given),-0.4%
11,O=C(Nc1ccc(N2CCOCC2)cc1)c1ccc2nc(-c3ccco3)c(-c3ccco3)nc2c1,0%
12,COc1ccc2c(c1)c(=O)oc1cc(OCC(=O)N3CCCC(C)C3)ccc12 (stereo not given),31.5%
13,CCSc1nnc(NC(=O)c2cnccn2)s1,58.3% (active)
14,Cc1cc(-c2csc(N)n2)c(C)n1CCC(C)C,1.9%
15,CCOC(=O)Cn1c(=O)oc2cc(S(=O)(=O)N3CCC(N4CCCCC4)CC3)ccc21,10%
16,CCn1c(SCc2ccc(C#N)cc2)nnc1-c1cccc(Cl)c1,-1.6%
17,Cc1ccc(Cc2cnc(NC(=O)C3CCCO3)s2)cc1 (stereo not given),0.1%
18,O=C(COC(=O)CCc1ccccc1)Nc1ncc(Cl)cc1Cl,24.2%
19,Cc1cc2c(c(=O)n1CC1CCCO1)C(c1ccco1)C(C#N)=C(N)O2 (stereo not given),-1.3%
20,Cc1ccc(SCC(=O)Nc2ccc(-c3nnc(-c4ccco4)o3)cc2)cc1,-9.5%
21,CCN(CC)c1ccc(C(=O)OCc2cc(=O)oc3cc(O)ccc23)cc1,0%
22,CC(=O)c1c(COC(=O)c2ccco2)nc2ccccc2[n+]1[O-],68.3% (active)
23,Nc1nonc1OCCc1ccccc1,2.7%
24,Cc1c(N2C(=O)c3ccccc3C2=O)c(=O)n(-c2ccccc2)n1C,3.3%
25,O=C(CSc1ccccc1Cl)c1ccco1,3.7%

row,SMILES,displacement
1,NC1=NS(=O)(=O)NC1c1cccc(Cl)c1 (stereo not given),-0.7%
2,CCCOC(=O)Cc1n[nH]c(=O)[nH]c1=O,-2.4%
3,Cc1nn(-c2ccccc2)c(Cl)c1/C=N/Nc1ccc(S(=O)(=O)Nc2ccccc2C(=O)O)cc1[N+](=O)[O-],62.4% (active)
4,CCOC(=O)c1c(COC(=O)c2ccco2)nc2ccccc2[n+]1[O-],-4.9%
5,c1coc(-c2nc3ccccc3nc2-c2ccco2)c1,22%
6,O=C(CSCc1ccc(Cl)cc1)c1ccco1,16.6%
7,COc1cccc2c1C(=O)CC2NC(=O)C(F)(F)F (stereo not given),-17.1%
8,Cn1cccc1-c1nc2ccc(NC(=O)c3ccc([N+](=O)[O-])cc3)cc2[nH]1,3.8%
9,COc1ccc(C(=O)c2coc3ccc(O)c(CN4CCCCC4)c23)cc1,-2.5%
10,COc1ccccc1-n1c(C)nc2cc(C(=O)O)ccc21,-9.1%
11,COc1cc(C(=O)NC2CC3CCCC(C2)N3CC(=O)Nc2ccccc2)cc(OC)c1OC (stereo not given),-5.3%
12,CCc1nnc(SCC(=O)Nc2ccccc2)nc1CC,-1.5%
13,NC(=O)Cn1c(=O)n(CCCC(=O)NC2CCN(Cc3ccccc3)CC2)c(=O)c2ccccc21,4.2%
14,O=C(Oc1ccc(-c2cn3c(n2)SCC3)cc1)c1ccccc1,-5.6%
15,CCc1ccc(-n2nc3ccc(NC(=O)c4ccc5c(c4)OCO5)cc3n2)cc1,-1%
16,Cc1cccc(NC(=O)c2cc(-c3ccco3)nc3ccccc23)n1,41.4%
17,COc1ccc(-c2c(C)nn(-c3ccccc3)c2N)cc1,-8%
18,Cc1ccc(S(=O)(=O)N2CCCN(S(=O)(=O)c3ccc(C)c(C)c3)CC2)cc1C,-11.3%
19,O=S(=O)(c1ccc(S(=O)(=O)N2CCCN(Cc3ccccc3)C2)cc1)N1CCCCCC1,0.8%
20,COc1ccc(Cl)cc1N1C(=O)[C@@H]2C(c3cccc(OC)c3OC)=NO[C@@H]2C1=O,8.5%
21,COc1ccccc1NC(=O)Cc1noc(CSc2cccc[n+]2[O-])n1,-8.6%
22,Oc1ccc(C2=Nn3c(nnc3-c3ccco3)SC2)cc1O,56.6% (active)
23,COc1ccc(C2C(=O)N(C3CCCCC3)CC(=O)N2Cc2ccco2)cc1 (stereo not given),-8.2%
24,O=C1CN(C(=O)c2cnccn2)c2ccccc2N1,7%
25,O=C(O)C1Nc2c(C(=O)N3CCOCC3)cccc2C2C=CCC12 (stereo not given),28.7%

row,SMILES,displacement
1,COCCn1c(SCC(=O)Nc2nc(C)c(Cl)cc2Cl)nc2ccccc21,-7.3%
2,NC(=S)N/N=C/c1ccc(-c2cccc([N+](=O)[O-])c2)o1,-3.1%
3,COc1cccc(Cn2c(-c3cccs3)noc2=O)c1,-1.2%
4,O=C(CSc1ncccc1-c1nc2ccccc2[nH]1)N1CCN(c2ccccc2F)CC1,-0.6%
5,COCCCn1c2nc3ccccc3nc2c2c(=O)n(Cc3ccc(Cl)cc3)cnc21,-3.8%
6,O=C(NCc1ccco1)c1cc(-c2ccc(F)cc2)on1,1.1%
7,O=C(NCCN1CCCCCC1)c1ccc(CS(=O)(=O)c2ccc(Br)cc2)o1,4.3%
8,O=c1[nH]c(NC2CCCCC2)nnc1Cc1ccccc1,-7%
9,COc1ccc(C(=O)CCC(=O)N2CCN(c3ccc(N4CCOCC4)nn3)CC2)cc1,4.3%
10,COc1ccc(NC(=O)C2CCN(C(=O)c3ccc(OC)cc3)CC2)cc1,3.5%
11,Cc1c(NC(=O)c2cc(-c3ccccc3)on2)c(=O)n(-c2ccccc2)n1C,1.8%
12,COC(=O)c1ccc(C2Nc3ccc(/C(C)=N/NC(=O)C(OC)c4ccccc4)cc3C3C=CCC32)cc1 (stereo not given),5.4%
13,CCn1c(SC)nc2c(c1=O)SC(C)C2 (stereo not given),-13.3%
14,Cc1ccc(C(=O)CSc2cc(C)nc(SCC(=O)c3ccccc3)n2)cc1,-6.6%
15,Cc1oc2cc3c(C(=O)N4CCCCC4)c(C)oc3cc2c1C(=O)N1CCCCC1,6.1%
16,Cc1cccc(OCC(=O)Nc2ccc(N3CCN(S(C)(=O)=O)CC3)cc2)c1C,-12.3%
17,COc1ccc(C2=Nn3c(nnc3-c3ccco3)SC2)cc1OC,5.3%
18,CCCn1c(C)cc(-c2csc(N)n2)c1C,10.4%
19,CN(C)c1ccc2c(O)cc(=O)n(C)c2c1,13%
20,c1ccc2c(c1)nnn2Cc1nnc2sc(-c3ccncc3)nn12,-19.6%
21,COc1cc(NC(=O)C2CCCCC2)c2ncccc2c1,-2.9%
22,Cc1c(NS(=O)(=O)c2cccc(C(=O)NCc3ccccc3)c2)c(=O)n(-c2ccccc2)n1C,0.4%
23,CCOC(=O)CNC(=O)c1c2c(nc3ccccc13)CCCC2,7.2%
24,c1ccc2cc(CN3CCOCC3)ccc2c1,-1.4%
25,CS(=O)(=O)N(CCc1ccccc1)CC(=O)N1CCCCC1,0.5%

row,SMILES,displacement
1,COc1cc(-c2nnc(SCc3cc(=O)oc4cc(C)ccc34)o2)cc(OC)c1OC,-10.8%
2,COc1ccc(CNC(=O)c2noc3c2CCCC3)cc1,-8.9%
3,CCCCC(=O)Nc1cccc(NC(=O)CC)c1,-6.1%
4,COC(=O)CSc1nc2sc3c(c2c(=O)n1-c1ccccc1)CCN(C)C3,4.6%
5,C/C(N)=C(/C#N)C(=O)CSc1nnc(Nc2ccccc2C)s1,4.3%
6,O=c1[nH]c(=O)n(C2CCCO2)cc1Br (stereo not given),-6.3%
7,COc1cc(-c2nnc(SCc3ccccc3Cl)o2)cc(OC)c1OC,-2.8%
8,O=C(C[n+]1ccc(C(=O)N/N=C/c2ccc(OCc3ccccc3)cc2)cc1)c1ccccc1,46.7%
9,CCOc1ccc(/C=N/NC(=O)COc2ccccc2-c2ccccc2)cc1,9.4%
10,CCCCn1c(CCC(=O)O)ccc1-c1cccs1,4.3%
11,CCOc1cc(N2CCOCC2)c(OCC)cc1NC(=O)c1cc(-c2ccco2)nc2ccccc12,25.3%
12,O=S(=O)(c1ccccc1)N1CCSC1c1ccco1 (stereo not given),-4.6%
13,Cc1ccc(S(=O)(=O)Cc2ccc(C(=O)N3CCN(Cc4ccccc4)CC3)o2)cc1,16.9%
14,O=C(COC(=O)c1ccco1)NCc1ccco1,3.5%
15,CC(C)(C)C1CCC2(CC1)Nc1cccc3cccc(c13)N2,-38%
16,O=C(NCc1ccccc1)c1ccc2nc(-c3ccco3)c(-c3ccco3)nc2c1,29.5%
17,CCOC(=O)c1[nH]c2cc3c(cc2c1NC(=O)CN1CCCCC1C)OCO3 (stereo not given),9.5%
18,Cc1ccc(S(=O)(=O)NNC(=O)C2Cc3c(ccc4ccccc34)O2)cc1 (stereo not given),-1.6%
19,Cn1c(SCC(=O)Nc2ccc3nc(SCC(=O)N4CCCC4)sc3c2)nnc1-c1ccccc1,38.1%
20,CCC(C)(C)n1nnnc1C(c1ccc2ncccc2c1)N1CCN(c2nc3ccccc3s2)CC1 (stereo not given),-13.1%
21,CCCOP(=O)(OCCC)C(Nc1ccc(C(C)C)cc1)c1ccc([N+](=O)[O-])cc1 (stereo not given),13.7%
22,Cn1c(C(C#N)C(=O)c2ccco2)nc2ccccc21 (stereo not given),13.4%
23,O=C(CCCN1C(=O)CCC1=O)Nc1ccccc1F,38.1%
24,COc1cc(C(=O)NCCC(=O)NCCCN2CCCCC2C)cc(OC)c1OC (stereo not given),-7%
25,O=C(NCc1ccco1)c1cccs1,-12.3%
